Shown are actives, neighbours in structure and some others; about 3% of the full set was active somewhere.
Mcl1-Noxa inh = Mcl-1/Noxa interaction inhibition; Q07820; TR-FRET Mcl-1/Noxa peptide binding, 2 h; inhibition, % at 21.7 µM; hit rate 1.5% among 220,000; AID 1022;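 active = compounds that cut the protein-peptide binding signal by more than 50% relative to plate controls in a single-dose test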;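 also: His-tagged Mcl-1 with rhodamine Noxa BH3 peptide and terbium anti-His antibody; 0% = Mcl-1 plus Noxa peptide wells and 100% = peptide-only wells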
Mcl-1 Bim block = disrupts Bim peptide binding to human Mcl-1; AID 1009; Bead-based flow cytometry, Bim peptide-Mcl-1 binding; inhibition, % at 10 µM; Q07820; hit rate 0.1% among 190,000; in the data active = inhibition above about 40%;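 also: 0% = no compound tracer wells and 100% = peptide blocker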
Mcl1 Bid PPI = Mcl-1/Bid interaction inhibition. Q07820. TR-FRET Mcl-1/Bid-Dy647 peptide binding, 1536-well. inhibition, % at 21.7 µM. hit rate 0.97% among 220,000;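 active = compounds that cut the binding signal by more than half at the single screening dose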;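 also: His-tagged Mcl-1 with europium anti-His antibody binding Bid BH3 peptide; 0% = Mcl-1 plus peptide wells and 100% = peptide-only wells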
14-3-3 Bad inh = disrupts binding of bovine 14-3-3 zeta to phospho-Bad peptide | P63103 | TR-FRET 14-3-3zeta/Dy647-pBad peptide displacement, 1 h | inhibition, % at 21.7 µM | hit rate 0.71% among 220,000 | AID 781;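 active = inhibition above about 70%, limit read from the data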;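 also: 0% = full 14-3-3 plus peptide FRET controls and 100% = background without 14-3-3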
Target sequence (P63103 whole entry, looked up): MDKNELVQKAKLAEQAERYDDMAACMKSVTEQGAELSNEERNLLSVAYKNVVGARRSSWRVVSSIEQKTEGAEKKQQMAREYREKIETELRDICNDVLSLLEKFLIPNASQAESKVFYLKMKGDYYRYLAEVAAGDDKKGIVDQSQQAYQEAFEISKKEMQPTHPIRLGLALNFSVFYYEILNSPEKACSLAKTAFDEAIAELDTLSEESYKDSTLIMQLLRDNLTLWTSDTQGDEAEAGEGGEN
Arbovirus anti = antivirals against arbovirus infection. arbovirus infection cell-based antiviral screen. hit rate 0.37% among 200,000. AID 1251. inhibition, % at 10 µM; in the data active = inhibition above about 30%
* hit, by the source's call.

`CN(C(=O)CSc1nnc(Nc2ccccc2)s1)c1c(N)n(Cc2ccccc2)c(=O)[nH]c1=O` gave Mcl1-Noxa inh 53*, Mcl-1 Bim block 8, Mcl1 Bid PPI -18, 14-3-3 Bad inh -4 and Arbovirus anti 0.
O=S(=O)(Nn1cnnc1)c1ccc(F)cc1 was read as Mcl1-Noxa inh 34, Mcl-1 Bim block -1, Mcl1 Bid PPI -12, 14-3-3 Bad inh -2 and Arbovirus anti 4.
O=C(O)/C=C/C(=O)Nc1ccc2c(c1)NC(=O)CO2 was read as Mcl1-Noxa inh 51*, Mcl-1 Bim block 0, Mcl1 Bid PPI 18, 14-3-3 Bad inh 4 and Arbovirus anti 16.
For NNC(=O)C12CC3CC(C1)CC(n1ncnn1)(C3)C2 the results were Mcl1-Noxa inh 9, Mcl-1 Bim block 2, Mcl1 Bid PPI -57, 14-3-3 Bad inh 12 and Arbovirus anti 2.
Cc1ccc(/C=c2\sc3nc(-c4ccco4)nn3c2=O)o1 was read as Mcl1-Noxa inh 77*, Mcl-1 Bim block 5, Mcl1 Bid PPI 25, 14-3-3 Bad inh 1 and Arbovirus anti -1.
For Cc1ccccc1C(=O)NC(=S)Nc1sc2c(c1C#N)CCCC2 the results were Mcl1-Noxa inh 6, Mcl-1 Bim block -3, Mcl1 Bid PPI 93*, 14-3-3 Bad inh -3 and Arbovirus anti 8.
For O=C(O)Cn1c(SC2CCCCC2)nc2ccccc21 the results were Mcl1-Noxa inh 12, Mcl-1 Bim block -3, Mcl1 Bid PPI -3, 14-3-3 Bad inh 7 and Arbovirus anti 1.
For COc1ccc(OC)c(Nc2ccc(Nc3cc(OC)ccc3OC)nn2)c1 the results were Mcl1-Noxa inh 54*, Mcl-1 Bim block -7, Mcl1 Bid PPI -34, 14-3-3 Bad inh -7 and Arbovirus anti 2.
CCN(CC)S(=O)(=O)c1ccc(C(=O)N2CCCCC2)cc1 was read as Mcl1-Noxa inh -5, Mcl-1 Bim block 0, Mcl1 Bid PPI -17, 14-3-3 Bad inh -3 and Arbovirus anti 3.
Screening COc1cc(/C=C2\SC(=O)N(CC(=O)Nc3cccc(C)c3)C2=O)cc([N+](=O)[O-])c1O returned Mcl1-Noxa inh 59*, Mcl-1 Bim block -1, Mcl1 Bid PPI -18, 14-3-3 Bad inh 2 and Arbovirus anti -1.
`O=C(CN1C(=O)c2cccc3cccc1c23)Nc1ccc(S(=O)(=O)N2CCOCC2)cc1` gave Mcl1-Noxa inh -148, Mcl-1 Bim block 4, Mcl1 Bid PPI 90*, 14-3-3 Bad inh -14 and Arbovirus anti 15.
For O=C(NC(=S)Nn1cnc2c(cnn2-c2ccccc2)c1=O)c1ccccc1 the results were Mcl1-Noxa inh -31, Mcl-1 Bim block -4, Mcl1 Bid PPI -110, 14-3-3 Bad inh -11 and Arbovirus anti -2.
Screening O=c1c(CN2CCN(Cc3ccccc3)CC2)coc2ccc(Cl)cc12 returned Mcl1-Noxa inh 15, Mcl-1 Bim block -2, Mcl1 Bid PPI 93*, 14-3-3 Bad inh 72* and Arbovirus anti -2.
`O=C(NC(=S)Nc1nc2c(s1)CCCC2)c1ccc(C(=O)c2ccccc2)cc1` gave Mcl1-Noxa inh -2, Mcl-1 Bim block -1, Mcl1 Bid PPI -20, 14-3-3 Bad inh -15 and Arbovirus anti -8.
Screening COc1ccc(OC)c(NC(=O)COC(=O)c2c3c(nc4ccccc24)CCCC3)c1 returned Mcl1-Noxa inh 9, Mcl-1 Bim block -2, Mcl1 Bid PPI -3, 14-3-3 Bad inh -2 and Arbovirus anti 6.
Screening O=C(Nc1ccc(OC(F)(F)F)cc1)c1ccc(S(=O)(=O)N2CCOCC2)o1 returned Mcl1-Noxa inh 6, Mcl1 Bid PPI -2 and 14-3-3 Bad inh 3.
For CSC1=N/C(=C\c2ccccc2F)C(=O)S1 the results were Mcl1-Noxa inh 92*, Mcl-1 Bim block 1, Mcl1 Bid PPI 100*, 14-3-3 Bad inh -11 and Arbovirus anti -1.
`N/C(=N\OC(=O)COc1ccc2ccccc2c1)c1cccnc1` gave Mcl1-Noxa inh 3, Mcl-1 Bim block -6, Mcl1 Bid PPI 61*, 14-3-3 Bad inh 2 and Arbovirus anti 13.
`O=C(c1ccc(C(F)(F)F)cc1)C1CCCN(C(=O)CCN2CCCO2)C1` (centres undefined) gave Mcl1-Noxa inh 5, Mcl-1 Bim block -3, Mcl1 Bid PPI -24, 14-3-3 Bad inh 26 and Arbovirus anti 6.
`CC(C)(C)n1nnnc1C(c1ccc(C(F)(F)F)cc1)N(Cc1ccc(F)cc1)Cc1ccco1` (centres undefined) gave Mcl1-Noxa inh -4, Mcl-1 Bim block -7, Mcl1 Bid PPI -7, 14-3-3 Bad inh 6 and Arbovirus anti 32*.

Source: PubChem BioAssay
